Records with an inconclusive call do not appear. Calls of active or inactive are those of the source. The call rests on the fitted dose curve; in most records, active means well fitted curve in the direction sought with a large enough effect in the repeat runs; inconclusive means weak or mixed curves; inactive means no such curve, though single readings can be large; an effect the other way counts as inactive or inconclusive.
Key:
[1] = qHTS RealTime-Glo MT Cell Viability Assay in HepG2 cells - 40 hour (AID 1224870); settings: RealTime-Glo luminescence; series mostly up to 76.8 µM; further: nearly all actives have a fitted effect of over 50% in size
How it was run: (§1)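 HepG2 cells (600/well) mixed with RealTime-Glo MT reagent, settled 5 h at 37 C/5% CO2 before compound addition. Nonlytic NanoLuc luminescence from viable-cell prosubstrate reduction read repeatedly during 40 h treatment at 37 C.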

[2] = A CellTox Green Cytotoxicity Assay to monitor cytotoxicity in HEK293 cells - 40 hour (AID 1224871); settings: CellTox Green fluorescence; series mostly up to 35.3 µM; further: nearly all actives have a fitted effect of over 45% in size
How it was run: (§2)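 Homogeneous no-lysis format: HEK293 cell suspension mixed with CellTox Green reagent, seeded, incubated 5 h at 37 C/5% CO2, then dosed by pintool with compound in DMSO.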

[3] = qHTS RealTime-Glo MT Cell Viability Assay in HEK293 cells - 16 hour (AID 1224872); settings: RealTime-Glo luminescence; series mostly up to 76.8 µM; further: top concentration of the series differs between compounds; nearly all actives have a fitted effect of over 50% in size
How it was run: (§3)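 Tox21 10K qHTS, HEK293, 600 cells/well, RealTime-Glo reagent co-dispensed with cells; 5 h preincubation, compound by pintool, 37 C, luminescence at 0–40 h.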

[4] = qHTS RealTime-Glo MT Cell Viability Assay in HepG2 cells - 8 hour (AID 1224873); settings: RealTime-Glo luminescence; series mostly up to 76.8 µM; further: nearly all actives have a fitted effect of over 55% in size
How it was run: as §1

[5] = qHTS RealTime-Glo MT Cell Viability Assay in HEK293 cells - 40 hour (AID 1224874); settings: RealTime-Glo luminescence; max response: hits give low values; further: nearly all actives have a fitted effect of over 50% in size
How it was run: (§4)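 Measured as luminescence from the same continuously cultured HEK293 wells at successive time points (0, 8, 16, 24, 32, 40 h) after compound addition. Reagent present from seeding; dosing at 5 h; incubation 37 C.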

[6] = A CellTox Green Cytotoxicity Assay to monitor cytotoxicity in HEK293 cells - 24 hour (AID 1224875); settings: CellTox Green fluorescence; series mostly up to 76.8 µM; further: nearly all actives have a fitted effect of over 45% in size
How it was run: as §2

[7] = A CellTox Green Cytotoxicity Assay to monitor cytotoxicity in HepG2 cells - 16 hour (AID 1224876); settings: CellTox Green fluorescence; series mostly up to 76.8 µM; further: nearly all actives have a fitted effect of over 45% in size
How it was run: (§5)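 Fluorescent DNA-binding dye, 600 HepG2 cells/well, 5 h preincubation then compound in DMSO; same plates read at 0–40 h, 37 C.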

[8] = qHTS RealTime-Glo MT Cell Viability Assay in HepG2 cells - 32 hour (AID 1224877); settings: RealTime-Glo luminescence; series mostly up to 76.8 µM; further: nearly all actives have a fitted effect of over 55% in size
How it was run: (§6)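 Cells + NanoLuc/prosubstrate dispensed (600 cells/well) → 5 h at 37 C/5% CO2 → compounds in DMSO transferred → 40 h incubation at 37 C, luminescence read at 0, 8, 16, 24, 32, 40 h.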

[9] = A CellTox Green Cytotoxicity Assay to monitor cytotoxicity in HepG2 cells - 24 hour (AID 1224878); settings: CellTox Green fluorescence; series mostly up to 76.8 µM; further: nearly all actives have a fitted effect of over 45% in size
How it was run: as §5

[10] = A CellTox Green Cytotoxicity Assay to monitor cytotoxicity in HepG2 cells - 40 hour (AID 1224879); settings: CellTox Green fluorescence; series mostly up to 76.8 µM; further: nearly all actives have a fitted effect of over 40% in size
How it was run: as §5

[11] = qHTS RealTime-Glo MT Cell Viability Assay in HEK293 cells - 0 hour (AID 1224880); settings: RealTime-Glo luminescence; series mostly up to 76.8 µM
How it was run: as §4

[12] = A CellTox Green Cytotoxicity Assay to monitor cytotoxicity in HEK293 cells - 32 hour (AID 1224881); settings: CellTox Green fluorescence; series mostly up to 35.3 µM; further: nearly all actives have a fitted effect of over 40% in size
How it was run: as §2

[13] = A CellTox Green Cytotoxicity Assay to monitor cytotoxicity in HepG2 cells - 0 hour (AID 1224882); settings: CellTox Green fluorescence; series mostly up to 76.8 µM; further: nearly all actives have a fitted effect of over 35% in size
How it was run: as §5

[14] = A CellTox Green Cytotoxicity Assay to monitor cytotoxicity in HepG2 cells - 32 hour (AID 1224883); settings: CellTox Green fluorescence; series mostly up to 76.8 µM; further: nearly all actives have a fitted effect of over 50% in size
How it was run: as §5

[15] = A CellTox Green Cytotoxicity Assay to monitor cytotoxicity in HEK293 cells - 8 hour (AID 1224884); settings: CellTox Green fluorescence; series mostly up to 76.8 µM; further: nearly all actives have a fitted effect of over 35% in size
How it was run: as §2

[16] = qHTS RealTime-Glo MT Cell Viability Assay in HepG2 cells - 16 hour (AID 1224885); settings: RealTime-Glo luminescence; series mostly up to 76.8 µM; further: nearly all actives have a fitted effect of over 50% in size
How it was run: as §6

[17] = qHTS RealTime-Glo MT Cell Viability Assay in HEK293 cells - 24 hour (AID 1224886); settings: RealTime-Glo luminescence; series mostly up to 76.8 µM
How it was run: as §3

[18] = qHTS RealTime-Glo MT Cell Viability Assay in HEK293 cells - 8 hour (AID 1224887); settings: RealTime-Glo luminescence; series mostly up to 76.8 µM
How it was run: as §4

[19] = A CellTox Green Cytotoxicity Assay to monitor cytotoxicity in HEK293 cells - 16 hour (AID 1224888); settings: CellTox Green fluorescence; series mostly up to 76.8 µM; further: nearly all actives have a fitted effect of over 35% in size
How it was run: as §2

[20] = qHTS RealTime-Glo MT Cell Viability Assay in HepG2 cells - 0 hour (AID 1224889); settings: RealTime-Glo luminescence; series mostly up to 76.8 µM; further: nearly all actives have a fitted effect of over 50% in size
How it was run: as §6
On the % scale 0 is the no-effect control and ±100 the full control effect.

C[C@](N)(Cc1ccc(O)cc1)C(=O)O
inactive: activity change, negative = cytotoxic [1] 4.28% [at 6.97 µM] | cytotoxicity increase [2] 1.26% [at 6.97 µM] | activity change, negative = cytotoxicity [3] 1.36% [at 6.97 µM] | viability change, negative = cytotoxic [4] 1.11% [at 6.97 µM] | max response [5] 0.763% | activity change [6] 2.77% [at 6.97 µM, hits give high values] | cytotoxicity increase [7] -1.17% [at 6.97 µM] | activity change, negative = cytotoxic [8] 3.47% [at 6.97 µM] | cytotoxicity [9] -1.48% [at 6.97 µM] | cytotoxicity increase [10] -2.6% [at 6.97 µM] | activity change, negative = cytotoxicity [11] 0.416% [at 6.97 µM] | cytotoxicity increase [12] 3.03% [at 6.97 µM] | cytotoxicity [13] 0.583% [at 6.97 µM] | cytotoxicity increase [14] -6.04% [at 6.97 µM] | cytotoxicity increase [15] 2.1% [at 6.97 µM] | activity change, negative = cytotoxic [16] -0.0046% [at 6.97 µM] | activity change, negative = cytotoxicity [17] 0.918% [at 6.97 µM] | activity change, negative = cytotoxicity [18] 3.77% [at 6.97 µM] | activity change [19] 4.06% [at 6.97 µM, hits give high values] | activity change, negative = cytotoxicity [20] -5.13% [at 6.97 µM]

CC(=O)c1ccccc1O
inactive: Potency [1] | Potency [2] | Potency [3] | Potency [4] | max response [5] 9.04% | Potency [6] | Potency [7] | Potency [8] | Potency [9] | Potency [10] | Potency [11] | Potency [12] | Potency [13] | Potency [14] | Potency [15] | Potency [16] | Potency [17] | Potency [18] | Potency [19] | Potency [20]

COc1ccccc1OCC(O)CN1CCN(CC(=O)Nc2c(C)cccc2C)CC1 (stereo not given)
inactive: Potency [1] | Potency [2] | Potency [3] | Potency [4] | max response [5] -12.4% | Potency [6] | Potency [7] | Potency [8] | Potency [9] | Potency [10] | Potency [11] | Potency [12] | Potency [13] | Potency [14] | Potency [15] | Potency [16] | Potency [17] | Potency [18] | Potency [19] | Potency [20]

CC(C)(O)C(=O)c1ccccc1
inactive: Potency [1] | Potency [2] | Potency [3] | Potency [4] | max response [5] 1.69% | Potency [6] | Potency [7] | Potency [8] | Potency [9] | Potency [10] | Potency [11] | Potency [12] | Potency [13] | Potency [14] | Potency [15] | Potency [16] | Potency [17] | Potency [18] | Potency [19] | Potency [20]

CS(=O)(=O)O
inactive: Potency [1] | Potency [2] | Potency [3] | Potency [4] | max response [5] 2.93% | Potency [6] | Potency [7] | Potency [8] | Potency [9] | Potency [10] | Potency [11] | Potency [12] | Potency [13] | Potency [14] | Potency [15] | Potency [16] | Potency [17] | Potency [18] | Potency [19] | Potency [20]

CC1(C)CO[C@@H](CC(=O)O)CN1
inactive: Potency [1] | Potency [2] | Potency [3] | Potency [4] | max response [5] 4.58% | Potency [6] | Potency [7] | Potency [8] | Potency [9] | Potency [10] | Potency [11] | Potency [12] | Potency [13] | Potency [14] | Potency [15] | Potency [16] | Potency [17] | Potency [18] | Potency [19] | Potency [20]

O=c1[nH]c(=O)n([C@H]2C[C@H](O)[C@@H](CO)O2)cc1I
inactive: Potency [1] | Potency [2] | Potency [3] | Potency [4] | max response [5] 5.93% | Potency [6] | Potency [7] | Potency [8] | Potency [9] | Potency [10] | Potency [11] | Potency [12] | Potency [13] | Potency [14] | Potency [15] | Potency [16] | Potency [17] | Potency [18] | Potency [19] | Potency [20]

Cc1[nH]c(=O)c(C#N)cc1-c1ccc2nccn2c1
inactive: Potency [1] | Potency [2] | Potency [3] | Potency [4] | max response [5] 5.99% | Potency [6] | Potency [7] | Potency [8] | Potency [9] | Potency [10] | Potency [11] | Potency [12] | Potency [13] | Potency [14] | Potency [15] | Potency [16] | Potency [17] | Potency [18] | Potency [19] | Potency [20]

CCO[Si](CCC1CCC2OC2C1)(OCC)OCC (stereo not given)
inactive: Potency [1] | Potency [2] | Potency [3] | Potency [4] | max response [5] 14.1% | Potency [6] | Potency [7] | Potency [8] | Potency [9] | Potency [10] | Potency [11] | Potency [12] | Potency [13] | Potency [14] | Potency [15] | Potency [16] | Potency [17] | Potency [18] | Potency [19] | Potency [20]

O=C(O)Cc1ccc(CCNS(=O)(=O)c2ccc(Cl)cc2)cc1
inactive: Potency [1] | Potency [2] | Potency [3] | Potency [4] | max response [5] -1.15% | Potency [6] | Potency [7] | Potency [8] | Potency [9] | Potency [10] | Potency [11] | Potency [12] | Potency [13] | Potency [14] | Potency [15] | Potency [16] | Potency [17] | Potency [18] | Potency [19] | Potency [20]

CC(=O)OCC(CCn1cnc2cnc(N)nc21)COC(C)=O
inactive: Potency [1] | Potency [2] | Potency [3] | Potency [4] | max response [5] -0.0813% | Potency [6] | Potency [7] | Potency [8] | Potency [9] | Potency [10] | Potency [11] | Potency [12] | Potency [13] | Potency [14] | Potency [15] | Potency [16] | Potency [17] | Potency [18] | Potency [19] | Potency [20]

NC(=O)COCCN1CCN(C(c2ccccc2)c2ccc(Cl)cc2)CC1 (stereo not given)
inactive: Potency [1] | Potency [2] | Potency [3] | Potency [4] | max response [5] 4.08% | Potency [6] | Potency [7] | Potency [8] | Potency [9] | Potency [10] | Potency [11] | Potency [12] | Potency [13] | Potency [14] | Potency [15] | Potency [16] | Potency [17] | Potency [18] | Potency [19] | Potency [20]
